MCF10A rereplic = inducers of DNA re-replication in MCF 10A breast cells; MCF 10A DNA re-replication, Hoechst nuclear intensity, 48 h; Potency, µM (highest dose often 46.1 µM), hits mostly activators; 350,000 compounds, 2.9% hits; note: nearly all actives have a fitted effect of over 50% in size
ELG1 repair inh = blocks ELG1-dependent DNA repair in HEK293T cells; HEK293T ELG1-luciferase reporter, luminescence, 16 h; DNA damage induced by 5-fluorouridine; Potency, µM (titrated, usually from 46.1 µM), usual class: inhibitors; AID 504467; 330,000 compounds, 2.3% hits; note: nearly all actives have a fitted effect of over 55% in size
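HEK293T cells expressing luciferase-tagged ELG1 (2,000/well) received 5-Fluorouridine plus compound or DMSO for 16 hr at 37 °C. Luciferase was read by ONE-Glo luminescence after 30 min at room temperature.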
p53 reactivator = re-activators of mutant p53; H1299 p53-A138V BP100-luciferase reporter, luminescence, 24 h; Potency, µM (top dose mostly 92.2 µM), actives largely listed as activators; 320,000 compounds, 0.063% hits; AID 504706; note: nearly all actives have a fitted effect of over 45% in size
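p53-null H1299 cells stably carrying temperature-sensitive p53-A138V and a BP100-luciferase reporter were pinned with compounds (4-point, 1:5 series) and held 24 hrs at 37 deg C. Luminescence was read 10 min after detection reagent.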
ELG1 genotox = inducers of genotoxicity in HEK293T ELG1-luciferase cells | HEK293T ELG1-luciferase reporter, luminescence, 16 h | Potency, µM (series often up to 46 µM), actives largely listed as activators | 330,000 compounds, 1.3% hits | AID 504466; note: nearly all actives have a fitted effect of over 60% in size
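Step 1: seed 2,000 HEK293T ELG1-luciferase cells per well. Step 2: add compound or DMSO, incubate 16 hr at 37 °C. Step 3: ONE-Glo, 30 min at room temperature, read luminescence.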
A-T KAP1 phos = candidate therapy for ataxia-telangiectasia; F2112 A-T fibroblasts, KAP-1 phosphorylation AlphaLISA; neocarzinostatin DNA damage 30 min before lysis; Potency, µM (titrated, usually from 57.5 µM), hits mostly activators; 320,000 compounds, 0.19% hits; AID 485349; note: nearly all actives have a fitted effect of over 45% in size
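ATM-like activity read as KAP-1 phosphorylation via AlphaLISA donor/acceptor antibody pairs after lysis and 6 hr at 25C. Cells were ATM-null patient fibroblasts (F2112, hTERT), dosed 60 min, then exposed to the DSB inducer NCS for 30 min.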
SW480 rerep = inducers of DNA re-replication in SW480 colon cancer cells | SW480 DNA re-replication, Hoechst DNA content imaging, 48 h | Potency, µM (titrated, usually from 46.1 µM), usual class: activators | 340,000 compounds, 1.8% hits; note: nearly all actives have a fitted effect of over 55% in size
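Image-based read-out: total Hoechst fluorescence of nuclei (405 nm excitation, 500-530 nm emission), with hits raising the fraction of high-intensity nuclei. SW480 colon cells incubated 48 hr with compounds at 37 C.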
A number is an active result; i = inactive; ? = inconclusive; nt = not tested or not shown; [ ] = another dose, or the depositor's remark. Only some compounds are listed: those with a hit (about 7.1% of all), similar ones and a draw of the others. Calls come from the whole dose curve; as a rule, active = well fitted curve in the direction sought with a large enough effect; inconclusive = small, poorly fitted or top-dose-only effect, or another doubt; inactive = no such curve, though single readings can be large; an effect the other way counts as inactive or inconclusive.

SMILES | MCF10A rereplic | ELG1 repair inh | p53 reactivator | ELG1 genotox | A-T KAP1 phos | SW480 rerep
O=C(Nc1ccc(Cl)c(S(=O)(=O)N2CCOCC2)c1)c1ccc(Cl)nc1 | ? | ? | i | i | i | i
O=C(CNc1ccccc1)N/N=C/c1ccc([N+](=O)[O-])o1 | i | ? | i | i | i | i
CCc1ccc(S(=O)(=O)/N=C2\C=C(Nc3cccc(C(=O)O)c3)C(=O)c3ccccc32)cc1 | ? | ? | i | i | i | i
OC(CCc1ccncc1)COc1ccccc1 (stereo not given) | i | i | i | i | i | i
COc1ccc(C(=O)NCCN(C)C)c2nc3ccccc3cc12 | i | nt | nt | nt | nt | ?
CCOC(=O)N1CCN(C(=O)C(C)N(c2ccc(Oc3ccccc3)cc2)S(C)(=O)=O)CC1 (stereo not given) | i | 6.5µM | i | i | i | i
COc1ccc(Cl)cc1C(=O)NNC(=O)CNC(=O)c1ccco1 | i | i | i | i | i | i
CCOC(=O)/C=c1/s/c(=C/c2ccc3cc(OC)ccc3c2)c(=O)n1CC(=O)NCC1CCCO1 (stereo not given) | ? | nt | nt | nt | nt | 3.7µM
COC(=O)c1ccc(C(=O)NC2CCSc3ccccc32)cc1 (stereo not given) | i | ? | i | i | i | i
COc1cccc(/C=C2\SC(=S)N(CCC(=O)NC3C=CS(=O)(=O)C3)C2=O)c1 (stereo not given) | ? | 4.6µM | i | i | i | ?
CC(C)(C)OC(=O)C[C@H]1C/C=C\C[C@@H](CC(=O)N(CCO)Cc2ccccc2)C(=O)N[C@@H](c2ccccc2)COC1=O | i | ? | i | i | i | i
COc1ccc(-c2csc(NC(=O)C3CCN(c4ncnc5sc(C)c(C)c45)CC3)n2)cc1OC | ? | 5.2µM | i | i | i | i
O=C(COc1ccccc1)Nc1nnc(-c2ccccc2)o1 | i | i | i | i | i | i
Cc1cc(C)nc(Nc2ccccc2F)n1 | i | i | i | i | i | 23.1µM
Cc1ccc(-c2nc3ncccc3o2)cc1NC(=O)c1ccc([N+](=O)[O-])o1 | 2.3µM | i | ? | i | i | 2.1µM
Cc1c(NC(=O)COC(=O)c2ccc(Cl)nc2)c(=O)n(-c2ccccc2)n1C | i | i | i | i | i | i
Cc1ccc(-c2nc(N/N=C/c3ccccc3[N+](=O)[O-])c3ccccc3n2)cc1 | 13µM | ? | i | i | i | 7.3µM
COC(=O)c1ccc(-n2ccnc2)cc1 | i | i | i | i | i | i
CCc1c(C)nc2cc(-c3cc(OC)cc(OC)c3)nn2c1N1CCCC1 | i | ? | i | i | i | i
Nc1cc2c(cc1Cl)-c1ccc(Cl)cc1C2 | i | nt | nt | nt | nt | i
CCOc1ccc(-c2nnc3ccc(SCc4ccc(C(=O)OC)o4)nn23)cc1 | ? | 21µM | i | i | nt | i
COc1cccc(-c2cc(C(=O)N3C(C)CCCC3C)no2)c1 (stereo not given) | i | ? | ? | 7.1µM | nt | i
Cc1cc(SCC(=O)Nc2ccccc2)n2ncc(-c3ccccc3)c2n1 | ? | i | i | i | i | ?
CCN(CC)c1ccc2nc3c4ccccc4c(=O)cc-3oc2c1 | i | ? | nt | 0.82µM | i | i
COc1ccc(Cc2nnc(Cl)c3ccccc23)cc1OC | i | ? | i | i | i | i
SMILES | MCF10A rereplic | ELG1 repair inh | p53 reactivator | ELG1 genotox | A-T KAP1 phos | SW480 rerep
O=C(Nc1cccc(S(=O)(=O)NC2=NCCCCC2)c1)c1cc(-c2ccccc2Cl)nc2ccccc12 | ? | 23.1µM | i | i | i | i
CC1CCc2c(sc3ncnc(NCCN4CCOCC4)c23)C1 (stereo not given) | ? | i | i | i | i | i
Brc1ccc(-c2ncc(-c3ccccc3)cn2)cc1 | i | ? | i | 0.82µM | nt | i
O=S(=O)(c1ccc(N2CCN(Cc3ccc4c(c3)OCO4)CC2)nc1)N1CCOCC1 | nt | ? | i | i | i | nt
CN1CCN(NC(=O)c2cc(-c3ccc(Br)s3)nc3ccccc23)CC1 | 23µM | i | i | i | i | ?
Cc1c(C(=O)N2CCc3ccccc32)oc2c1C(=O)CC(C)(C)C2 | ? | ? | ? | 3.3µM | i | i
Cc1cc(C)cc(OCC(=O)Nc2cccc(-c3nnc(-c4ccco4)o3)c2)c1 | i | 21µM | i | i | i | i
CCOC(=O)c1sc(-c2cccc(C(F)(F)F)c2)nc1O | ? | i | i | i | i | ?
CCCNC1(C(N)=O)CCN(Cc2ccccc2)CC1 | i | nt | nt | nt | nt | i
N#Cc1c(-c2ccc(Cl)cc2)c2c([nH]c1=O)-c1ccccc1OC2 | 1.84µM | i | i | i | ? | 5.8µM
CN(C)/C=C/C(=O)/C=C/c1cn(-c2ncc(C(F)(F)F)cc2Cl)c2ccccc12 | 3.66µM | i | i | i | i | ?
COC(=O)C(C(=O)OC)C(CC(=O)c1ccc(C)cc1)c1cc(OC)c(OC)c(OC)c1 (stereo not given) | ? | i | i | i | i | i
O=C(NCCc1ccccc1)c1cccnc1 | i | ? | i | 13µM | i | i
CC(C)c1ccccc1-n1c(SCC(=O)c2ccc3c(c2)NC(=O)CO3)nc2ccccc2c1=O | i | 5.2µM | i | i | i | i
CC(C)CNS(=O)(=O)c1ccc(CCC(=O)N2CCN(Cc3ccccc3)CC2)cc1 | i | ? | i | i | i | i
O=C(CN1CCN(c2ccc(O)cc2)CC1)Nc1ccc(S(=O)(=O)N2CCCC2)cc1 | i | ? | i | i | i | i
O=C(Nc1cccc(NC(=O)c2cc([N+](=O)[O-])ccc2Cl)n1)c1cc([N+](=O)[O-])ccc1Cl | 6.5µM | nt | nt | nt | nt | ?
COc1ccc2c(c1)C(C)=CC(C)(C)N2S(=O)(=O)c1ccc(C)cc1 | ? | i | i | i | i | 13µM
CC(=O)c1cccc(NC(=O)CN2C(=O)NC(C)(C)C2=O)c1 | i | ? | i | i | i | i
O=C(CN1C(=O)/C(=C/c2cccc(Cl)c2)SC1=S)NC1C=CS(=O)(=O)C1 (stereo not given) | 15µM | i | i | i | i | ?
Cc1ccc(SCc2nc(-c3ccccc3)no2)cc1 | i | i | ? | i | i | i
COc1ccc(/C=C/c2ccc3cccc(O)c3n2)c(OC)c1OC | 1.6µM | ? | ? | 23µM | i | ?
Cc1onc(-c2c(F)cccc2Cl)c1C(=O)NC1C(=O)N2C1SC(C)(C)C2C(=O)O (stereo not given) | i | nt | nt | nt | nt | i
COc1ccc(OC(=O)c2cc3ccccc3o2)cc1 | i | i | i | i | i | i[9.22 µM]

Screening results (PubChem BioAssay)
